Assay outcomes (PubChem BioAssay)
An excerpt weighted towards active compounds, which were near 1.8% of everything screened.
L3MBTL1 inh-1: L3MBTL1 (human) inhibition | AlphaScreen L3MBTL1–H3K9me1 peptide binding | AID 485360 | Q9Y468 | Potency, µM (top dose mostly 57.1 µM), without a hit: at the highest dose activity, negative = inhibition, usual class: inhibitors | 230,000 tested, 0.66% active; note: % is set by controls: 0 for no effect and ±100 for the full control effect; nearly all actives have a fitted effect of over 60% in size
Target sequence (Q9Y468 whole entry, looked up): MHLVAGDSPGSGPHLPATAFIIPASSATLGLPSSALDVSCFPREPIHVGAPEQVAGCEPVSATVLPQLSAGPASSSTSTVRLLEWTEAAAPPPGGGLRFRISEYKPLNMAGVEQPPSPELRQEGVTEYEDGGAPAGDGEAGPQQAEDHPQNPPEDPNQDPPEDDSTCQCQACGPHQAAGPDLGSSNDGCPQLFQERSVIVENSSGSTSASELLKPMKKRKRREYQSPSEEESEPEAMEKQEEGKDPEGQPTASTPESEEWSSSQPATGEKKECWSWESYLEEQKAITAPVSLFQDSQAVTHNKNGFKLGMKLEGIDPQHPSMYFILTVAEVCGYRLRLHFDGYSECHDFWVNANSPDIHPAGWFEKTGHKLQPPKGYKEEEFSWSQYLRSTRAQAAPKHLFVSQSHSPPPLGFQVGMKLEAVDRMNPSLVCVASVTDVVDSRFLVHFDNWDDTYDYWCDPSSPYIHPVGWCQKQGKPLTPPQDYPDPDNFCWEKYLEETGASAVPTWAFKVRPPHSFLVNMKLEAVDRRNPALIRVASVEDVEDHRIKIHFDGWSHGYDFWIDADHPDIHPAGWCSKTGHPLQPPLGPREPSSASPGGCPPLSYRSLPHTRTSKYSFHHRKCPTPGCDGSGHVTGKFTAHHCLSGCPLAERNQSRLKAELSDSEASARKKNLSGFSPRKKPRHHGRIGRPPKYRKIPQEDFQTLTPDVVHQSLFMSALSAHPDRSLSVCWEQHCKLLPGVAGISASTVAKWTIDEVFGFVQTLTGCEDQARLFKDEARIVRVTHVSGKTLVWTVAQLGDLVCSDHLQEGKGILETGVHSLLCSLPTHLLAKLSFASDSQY
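L3MBTL1 50 nM + b-AHA-H3(1-15)K9me1 75 nM, 30 min RT; compound added, 30 min RT; streptavidin donor/Ni-chelate acceptor beads 10 ug/mL each final, 30 min RT dark; AlphaScreen read.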
KDM4E inh: inhibitors of human JMJD2E histone demethylase; B2RXH2; JMJD2E catalytic domain, FDH-coupled NADH fluorescence (FDH is formaldehyde dehydrogenase); Potency, µM (top dose mostly 57.1 µM), without a hit: at the highest dose activity change, negative = inhibition, usual class: inhibitors; 230,000 tested, 1.6% active; AID 2147; active = well fitted inhibition curve with a large enough effect, not every such curve was filed as active; inconclusive = small, poorly fitted or top-dose-only effect, or another doubt; inactive = no such curve, though single readings can be large or run the other way;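 note: 0% = wells with enzyme and -100% = buffer wells without enzyme; nearly all actives have a fitted effect of over 50% in size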
HTT ATP protect: cytoprotection in Huntington HTT-Q103 PC12 cell model | PC12 HTT-Q103 induced, cytoprotection, ATP luminescence, 40 h | Potency, µM (titrated, usually from 56.4 µM), without a hit: cytoprotection (ATP increase), most hits filed as activators | 230,000 tested, 0.14% active | AID 1471; note: % of control where 0% means no effect; nearly all actives have a fitted effect of over 45% in size
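Huntington model: PC12 line, ecdysone-inducible HTTQ103 exon1–GFP, tebufenozide 100 nM. Test articles in a dose series. Endpoint luminescence from cellular ATP.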
HttQ103 aggreg: mutant huntingtin aggregation inhibition; PC12 HttQ103-GFP aggregates, Acumen cytometry, 40 h; Potency, µM (doses to about 46.1 µM), without a hit: top-dose activity change, negative = inhibition, most hits filed as inhibitors; 220,000 tested, 1.1% active; AID 1688; note: % is set by controls: 0 for no effect and ±100 for the full control effect; nearly all actives have a fitted effect of over 60% in size
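Using laser scanning cytometry, GFP-positive aggregates were counted after lysis of PC12 cells induced with 100 nM tebufenozide to express HTT exon 1 Q103–GFP. Compounds were tested in titration.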
L3MBTL1 inh-2: L3MBTL1 binding inhibition validated | shares compounds with L3MBTL1 inh-1 | 500 tested, 91% active | Potency, µM, actives largely listed as inhibitors | L3MBTL1 methyl-lysine binding inhibition, biochemical qHTS; note: nearly all actives have a fitted effect of over 70% in size
L3MBTL1 ctr: counter-screen for L3MBTL1 inhibitors: AlphaScreen signal interference. Potency, µM (series often up to 57.1 µM), inactives show top-dose activity change, negative = inhibition, most hits filed as inhibitors. 500 tested, under 10 active. shares compounds with L3MBTL1 inh-1. AlphaScreen counterscreen, signal inhibition; note: 0% is about no effect
Numbers without * were called inactive; ? = inconclusive; · = not tested or not shown; [ ] = dose if it differs, or a comment. Unless noted, calls come from the whole dose curve; as a rule, active = well fitted curve in the direction sought with a large enough effect; inconclusive = small, poorly fitted or top-dose-only effect, or another doubt; inactive = no such curve, though single readings can be large; an effect the other way counts as inactive or inconclusive. Potency is the fitted concentration of half-maximal effect.

SMILES	L3MBTL1 inh-1	KDM4E inh	HTT ATP protect	HttQ103 aggreg	L3MBTL1 inh-2	L3MBTL1 ctr
Cc1ccc(-c2nc3c(c(=O)[nH]c(=O)n3Cc3ccccc3)n2C)o1	10µM*	?	-24%	-1%	3.4*	16%
O=c1cc(-c2ccc(O)cc2)oc2c1ccc1ccccc12	-7%	·	·	·	·	·
O=C(Cn1c(=O)n(Cc2ccco2)c(=O)c2c3c(sc21)CCCCC3)c1ccccc1	35µM*	0%	-1%	-1%	3.8*	-24%
Oc1c(CN2CCN(c3ccccn3)CC2)cc(Cl)c2cccnc12	4.5µM*	?	-42%[10 µM]	-26%	21*	-95%
CCNc1ncc2nc(-c3ccc(Cl)cc3)c(=O)n(C3CC3)c2n1	·	·	-49%	·	·	·
O=C(CSc1nc(-c2ccccc2)nc2ccc(F)cc12)Nc1ccc(C(=O)O)cc1	40µM*	-9%	28%	31%	?	?
C=CCOCCN(C)C1=NS(=O)(=O)c2cc([N+](=O)[O-])ccc21	1%	-17%	-68%	-22%	·	·
COc1cc(/C=C2\SC(=Nc3ccc(Cl)c(C(=O)O)c3)NC2=O)c(Br)c(Br)c1O	32µM*	·	·	·	3*	?
COCCN(C(=O)COC(=O)Cc1coc2cc(C)ccc12)c1c(N)n(Cc2ccccc2)c(=O)[nH]c1=O	25µM*	·	·	·	27*	1%
Cc1cccc(NC(=O)c2c(-c3ccccc3)noc2C)n1	-4%	-2%	2.2µM*	-9%	·	·
O=C1CCc2c(ccc3ccccc23)O1	·	·	-19%	·	·	·
O=C(O)CNc1ccccc1C(=O)O	22µM*	?	12%[10 µM]	7%[9.22 µM]	3*	1%
Cc1ccc(/C=C2\SC(N3CCN(C(c4ccccc4)c4ccccc4)CC3)=NC2=O)o1	14µM*	0%	·	-9%	15*	-2%
COc1cccc(CNC(=O)CN2c3cccc4cccc(c34)S2(=O)=O)c1	32µM*	·	·	·	27*	7%
C/C(CCC(=O)OC[C@@H]1O[C@H](C#Cc2ccccc2)C=C[C@@H]1Oc1ccc(C)cc1)=N/O[C@@H](C)CN1CCCCc2nc(C)c(C)cc21	·	·	2%[10 µM]	·	·	·
O=C(O)C/C=C\CC(=O)O	·	·	-4%[10 µM]	·	·	·
O=C(/C=C/c1ccccc1)Nc1scc(-c2ccccc2)c1C(=O)O	-7%	-18%	-134%	-21%	·	·
COc1cc(/C=C\C(=O)N2CCCCC2=O)cc(OC)c1OC	·	·	-80%	·	·	·
CCc1ccc(O)c(N=Cc2ccccc2O)c1	·	?	-33%	?	·	·
C/C(=C\CO)CCO	·	-6%	?	·	·	·
O=C(O)c1cc(-c2ccco2)nc2ccccc12	22µM*	?	-79%	3%	3*	-5%
O=C(/C=C/c1ccc(O)c(O)c1)OC1C(O)CC(OC(=O)/C=C/c2ccc(O)c(O)c2)(C(=O)O)CC1O (stereo not drawn)	1µM*	3.2µM*	12%[10 µM]	4%[9.22 µM]	0.075*	7%
Cc1c(N=Cc2cccs2)c(=O)n(-c2ccccc2)n1C	-7%	?	-21%	5%	·	·
CC[N+]1(C)C2CCC1CC(OC(=O)[C@H]1CCC(C(=O)OC3CC4CCC(C3)[N+]4(C)CC)(c3ccccc3)c3ccccc31)C2 (stereo partly drawn)	·	·	-34%	·	·	·
Cc1ccccc1N=C1NC(=O)/C(=C/c2cccn2-c2cccc(C(=O)O)c2)S1	40µM*	8%	-23%	-9%[9.22 µM]	4.2*	-21%
SMILES	L3MBTL1 inh-1	KDM4E inh	HTT ATP protect	HttQ103 aggreg	L3MBTL1 inh-2	L3MBTL1 ctr
Nc1nc(-c2ccccn2)nc(N)c1Cc1c(F)cccc1Cl	3.5µM*	15%	24%[10 µM]	?	11*	-22%
Oc1ccc(C2=Nn3c(nnc3-c3ccco3)SC2)cc1O	25µM*	2%	-11%[10 µM]	4%	9.5*	5%
CCOC(=O)N/N=C1/C[C@@H](O)[C@@H](O)[C@@H]2[C@@H]3C(=O)N(Cc4ccc5c(c4)OCO5)C(=O)[C@H]3CC[C@H]12	·	·	-6%[10 µM]	·	·	·
CC1(C(=O)O)CCC2(C)CCC3(C)C(=CC(=O)C4C5(C)CCC(O)C(C)(C)C5CCC43C)C2C1 (stereo not drawn)	·	·	-62%	-8%	·	·
COC(=O)c1ccccc1NC(=O)c1noc2c1CCC2	28µM*	-24%	-9%[10 µM]	-11%	9.5*	4%
Cc1nc2cnc(N(C)C)nc2n(-c2ccccc2)c1=O	·	·	-73%	·	·	·
Nc1[nH]n2c(=O)cc(-c3ccccc3)nc2c1N=Nc1ccc(S(N)(=O)=O)cc1	-17%	-17%	-8%[10 µM]	20%[9.22 µM]	·	·
COc1ccc(C(=O)NNC(=S)NC(=O)/C=C/c2cccs2)cc1	1%	12%	-48%[10 µM]	0%[9.22 µM]	·	·
N#CCc1ccc(NC(=O)/C=C/c2ccc([N+](=O)[O-])o2)cc1	4µM*	3%	-129%	?	27*	11%
CCCCC1CN2C(CCC(C)C2c2ccc(Br)cc2)C(=O)O1 (stereo not drawn)	·	·	-1%[10 µM]	·	·	·
CCN(CC)C(=O)c1sc(NC(=O)c2ccc(OC)c([N+](=O)[O-])c2)c(C#N)c1C	7%	-3%	2%[10 µM]	-18%	·	·
Cc1ccc(-c2nc3c(c(=O)[nH]c(=O)n3Cc3ccccc3)n2Cc2ccccc2)o1	-3%	6%	-26%[10 µM]	6%	·	·
COc1ccc(Cl)cc1N(C)C(=O)CCc1nc(-c2ccc(C)cc2)no1	0%	4%	-38%	?	·	·
Cn1cnnc1SCC(=O)Nc1ncc([N+](=O)[O-])s1	28µM*	·	·	·	1.7*	0%
Cc1nn(-c2ccccc2)c2nc(-c3ccco3)cc(C(=O)O)c12	11µM*	?	8%[10 µM]	-4%	1.1*	3%
CCC(C)(C)n1nnnc1C(c1cc2cc(C)ccc2[nH]c1=O)N1CCCc2ccccc21 (stereo not drawn)	·	-8%	4%	12%	·	·
CCC(=Nc1ccc(N)cc1)C1=C(O)C(C(=O)OC)C(C)(C)CC1=O (stereo not drawn)	28µM*	8.9µM*	-21%	14%	·	·
C/C=C/C(=O)C[C@H]1CC[C@@H](C)[C@@H](CCO)O1	·	-4%	9%	·	·	·
COc1ccc(Nc2ccc(Nc3ccc(OC)cc3)nn2)cc1	-2%	-4%	27%[10 µM]	?	·	·
COc1ccc2nc(-n3c(O)c(C4=c5ccccc5=NC4=O)[nH]c3=S)sc2c1	3.2µM*	14%	2%[10 µM]	7%	3.4*	?
O=C1NC(=O)/C(=C/c2ccc(-c3cc(C(=O)O)ccc3Cl)o2)S1	7.1µM*	·	·	·	8.4*	-6%
Cc1c(C(=O)OCC2CCCO2)[nH]c2c1C(=O)CC(c1ccco1)C2 (stereo not drawn)	14µM*	?	-17%[0.074 µM]	11%	6*	-2%
CCNC(=O)COC(=O)c1cc(-c2ccco2)nc2ccccc12	25µM*	?	-3%[10 µM]	-9%[9.22 µM]	4.2*	6%
O=C(O)CCCN1C(=O)/C(=C\c2ccc(-c3nc4ccccc4s3)o2)SC1=S	3.5µM*	?	13%[10 µM]	18%[9.22 µM]	4.2*	?
Cc1ccccc1Nc1nnc(SCC(=O)NC(=O)NCc2ccco2)s1	28µM*	-4%	-7%[10 µM]	-4%	9.5*	8%
Cc1nc2ccccc2nc(C)c1=NOCc1cccc(Cl)c1	5%	-9%	8%[10 µM]	15%[9.22 µM]	·	·
